Records with an inconclusive call do not appear. Activity calls are given as the source filed them. Unless noted, calls come from the whole dose curve.
molecular target: Estrogen receptor (Homo sapiens) (UniProt P03372); assay: qHTS assay to identify small molecule agonists of the estrogen receptor alpha (ER-alpha) signaling pathway (AID 743075); conditions: HEK293 ER-alpha-UAS-bla, beta-lactamase FRET ratio, 18 h; series mostly up to 70.1 µM; activation: at the top concentration;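 note: HEK293 GripTite cells with ER-alpha and UAS-driven beta-lactamase reporter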
% is set by controls: 0 for no effect and ±100 for the full control effect.

Chain of Estrogen receptor (Homo sapiens) (P03372 whole entry, looked up): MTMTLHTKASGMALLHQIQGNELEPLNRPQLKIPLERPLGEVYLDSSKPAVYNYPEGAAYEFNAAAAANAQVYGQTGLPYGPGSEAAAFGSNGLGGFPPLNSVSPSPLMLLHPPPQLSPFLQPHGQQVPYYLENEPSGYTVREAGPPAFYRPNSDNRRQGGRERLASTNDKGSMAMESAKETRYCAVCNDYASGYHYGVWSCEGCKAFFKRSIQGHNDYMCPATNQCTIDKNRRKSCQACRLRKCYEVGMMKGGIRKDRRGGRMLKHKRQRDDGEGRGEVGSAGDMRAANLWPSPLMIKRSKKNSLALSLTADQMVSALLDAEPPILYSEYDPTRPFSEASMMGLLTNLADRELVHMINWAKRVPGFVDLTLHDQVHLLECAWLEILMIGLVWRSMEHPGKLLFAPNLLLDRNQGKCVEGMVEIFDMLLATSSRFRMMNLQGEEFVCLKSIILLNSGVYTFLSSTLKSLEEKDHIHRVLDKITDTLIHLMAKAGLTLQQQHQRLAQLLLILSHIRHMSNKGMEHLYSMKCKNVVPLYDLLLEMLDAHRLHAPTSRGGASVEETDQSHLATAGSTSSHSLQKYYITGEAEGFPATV

Compound	activation
FC(F)(F)C(F)(F)C(F)(F)C(F)(F)C(F)(F)C(F)(F)F	-2.18% (inactive)
Nc1ncnc2c1ncn2CCOCP(=O)(O)O	1.23% (inactive)
C/C(=C(\CCOC(=O)c1ccccc1)SS/C(CCOC(=O)c1ccccc1)=C(/C)N(C=O)Cc1cnc(C)nc1N)N(C=O)Cc1cnc(C)nc1N	6.04% (inactive)
CCOc1cc(-c2nccc3cc(OC)c(OC)cc23)cc(OCC)c1OCC	1.2% (inactive)
CC(=O)N=c1sc(S(N)(=O)=O)nn1C	-0.927% [at 32.9 µM] (inactive)
CN1[C@@H]2CCC[C@H]1CC(NC(=O)c1nn(C)c3ccccc13)C2 (some centres undefined)	-3.15% (inactive)
COC1=C(C(=O)O)N2C(=O)[C@@H](NC(=O)[C@H](N)C3=CCC=CC3)[C@H]2SC1	-1.2% (inactive)
CCCCc1cc2c(=O)c(C(=O)OC)c[nH]c2cc1OCc1ccccc1	1.14% (inactive)
CCCCCCCCCCCCCCCCCC(=O)[O][Al]	-0.244% (inactive)
O=C(Nc1ccc(Br)cc1)c1cc(Br)c(Br)s1	2.79% (inactive)
C[C@H](N)C(=O)N[C@@H](C)P(=O)(O)O	-2.25% (inactive)
NC[C@@H]1O[C@H](O[C@H]2[C@@H](O)[C@H](O[C@@H]3[C@@H](O)[C@H](N)C[C@H](N)[C@H]3O[C@H]3O[C@H](CO)[C@@H](O)[C@H](O)[C@H]3N)O[C@@H]2CO)[C@H](N)[C@@H](O)[C@@H]1O	5.98% (inactive)
Cc1cccc(Nc2ncccc2C(=O)O)c1C	-4.81% (inactive)
OCCO[C@@H]1[C@@H](O)[C@H](O)[C@@H](CO)O[C@@H]1O	3.94% (inactive)
N[C@H](CCC(=O)O)C(=O)O	-1.08% (inactive)
Cc1ccc(C2(O)CCN(CCCC(=O)c3ccc(F)cc3)CC2)cc1	-1.54% (inactive)
CO[C@H]1O[C@@H]2O[C@@]3(C)CC[C@H]4[C@H](C)CC[C@@H]([C@H]1C)[C@@]24OO3	-2.1% (inactive)
CC1=C(/C=C/C(C)=C/C=C/C(C)=C/C(=O)Oc2c(C)c(C)c3c(c2C)CC[C@@](C)(CCC[C@H](C)CCC[C@H](C)CCCC(C)C)O3)C(C)(C)CCC1	6.62% (inactive)
NS(=O)(=O)c1cc2c(cc1Cl)NC(Cc1ccccc1)NS2(=O)=O (centres undefined)	0.508% (inactive)
c1cnc2cc3c(cc2n1)[C@@H]1CNC[C@H]3C1	-1.53% (inactive)
NCCCC[C@H](NC(=O)[C@@H]1CCCN1C(=O)[C@@H]1CSSC[C@H](N)C(=O)N[C@@H](Cc2ccccc2)C(=O)N[C@@H](Cc2ccccc2)C(=O)N[C@@H](CCC(N)=O)C(=O)N[C@@H](CC(N)=O)C(=O)N1)C(=O)NCC(N)=O	-2.27% (inactive)

molecular target: Estrogen receptor (Homo sapiens) (UniProt P03372); assay: qHTS assay to identify small molecule agonists of the estrogen receptor alpha (ER-alpha) signaling pathway using the BG1 cell line (AID 743079; active = well fitted activation curve with a large enough effect in the repeat runs; note: nearly all actives have a fitted effect of over 20% in size; note: potency is the fitted concentration of half-maximal effect); conditions: BG1Luc4E2 cells, ERE-luciferase agonist, 22 h; activation: at 70.3 µM (top of the series)

Compound	activation	Potency
FC(F)(F)C(F)(F)C(F)(F)C(F)(F)C(F)(F)C(F)(F)F	-1.83% (inactive)	–
Nc1ncnc2c1ncn2CCOCP(=O)(O)O	2.28% (inactive)	–
CCCCCCCCCCCCCCCC(=O)OC[C@@H](NC(=O)C(Cl)Cl)[C@H](O)c1ccc([N+](=O)[O-])cc1	30.7% (inactive)	–
CC(=O)N=c1sc(S(N)(=O)=O)nn1C	-9.4% [at 32.5 µM] (inactive)	–
CN1[C@@H]2CCC[C@H]1CC(NC(=O)c1nn(C)c3ccccc13)C2 (some centres undefined)	-10.8% (inactive)	–
COC1=C(C(=O)O)N2C(=O)[C@@H](NC(=O)[C@H](N)C3=CCC=CC3)[C@H]2SC1	-11% (inactive)	–
CCCCc1cc2c(=O)c(C(=O)OC)c[nH]c2cc1OCc1ccccc1	2.29% (inactive)	–
CCCCCCCCCCCCCCCCCC(=O)[O][Al]	4.77% (inactive)	–
C[C@H](N)C(=O)N[C@@H](C)P(=O)(O)O	-0.919% (inactive)	–
NC[C@@H]1O[C@H](O[C@H]2[C@@H](O)[C@H](O[C@@H]3[C@@H](O)[C@H](N)C[C@H](N)[C@H]3O[C@H]3O[C@H](CO)[C@@H](O)[C@H](O)[C@H]3N)O[C@@H]2CO)[C@H](N)[C@@H](O)[C@@H]1O	–	26.6 µM (active)
OCCO[C@@H]1[C@@H](O)[C@H](O)[C@@H](CO)O[C@@H]1O	16.3% (inactive)	–
N[C@H](CCC(=O)O)C(=O)O	5.93% (inactive)	–
CC(O)CN(C)C (centres undefined)	–	11.9 µM (active)
Cc1ccc(C2(O)CCN(CCCC(=O)c3ccc(F)cc3)CC2)cc1	-4.4% (inactive)	–
CO[C@H]1O[C@@H]2O[C@@]3(C)CC[C@H]4[C@H](C)CC[C@@H]([C@H]1C)[C@@]24OO3	-5.3% (inactive)	–
CC1=C(/C=C/C(C)=C/C=C/C(C)=C/C(=O)Oc2c(C)c(C)c3c(c2C)CC[C@@](C)(CCC[C@H](C)CCC[C@H](C)CCCC(C)C)O3)C(C)(C)CCC1	-26.3% (inactive)	–
NS(=O)(=O)c1cc2c(cc1Cl)NC(Cc1ccccc1)NS2(=O)=O (centres undefined)	15.7% (inactive)	–
c1cnc2cc3c(cc2n1)[C@@H]1CNC[C@H]3C1	-5.47% (inactive)	–
NCCCC[C@H](NC(=O)[C@@H]1CCCN1C(=O)[C@@H]1CSSC[C@H](N)C(=O)N[C@@H](Cc2ccccc2)C(=O)N[C@@H](Cc2ccccc2)C(=O)N[C@@H](CCC(N)=O)C(=O)N[C@@H](CC(N)=O)C(=O)N1)C(=O)NCC(N)=O	4.29% (inactive)	–

system: not listed separately; assay: qHTS assay to identify small molecule antagonists of the estrogen receptor alpha (ER-alpha) signaling pathway using the BG1 cell line (AID 743080); conditions: BG1Luc4E2 ERE-luciferase antagonist mode, luminescence; series mostly up to 70.3 µM; activity change, negative = inhibition: at the top concentration;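 note: BG1 cells stimulated with 17beta-estradiol alongside compound; nearly all actives have a fitted effect of over 25% in size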; note: potency is the fitted concentration of half-maximal effect
Method in brief: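 BG1Luc4E2, endogenous ER-alpha, 4xERE-luc; 5 d charcoal-stripped FBS, phenol red free; 24 h plating; cpd + 17beta-estradiol 21.5 h, 37 C/5% CO2; CellTiter-Fluor viability 30 min, then ONE-Glo luciferase 30 min RT.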

Compound	activity change, negative = inhibition	Potency
FC(F)(F)C(F)(F)C(F)(F)C(F)(F)C(F)(F)C(F)(F)F	1.47% (inactive)	–
Nc1ncnc2c1ncn2CCOCP(=O)(O)O	-2.82% (inactive)	–
CCCCCCCCCCCCCCCC(=O)OC[C@@H](NC(=O)C(Cl)Cl)[C@H](O)c1ccc([N+](=O)[O-])cc1	0.545% (inactive)	–
C/C(=C(\CCOC(=O)c1ccccc1)SS/C(CCOC(=O)c1ccccc1)=C(/C)N(C=O)Cc1cnc(C)nc1N)N(C=O)Cc1cnc(C)nc1N	1.24% (inactive)	–
CC(=O)N=c1sc(S(N)(=O)=O)nn1C	3.71% [at 32.5 µM] (inactive)	–
CN1[C@@H]2CCC[C@H]1CC(NC(=O)c1nn(C)c3ccccc13)C2 (some centres undefined)	9.51% (inactive)	–
COC1=C(C(=O)O)N2C(=O)[C@@H](NC(=O)[C@H](N)C3=CCC=CC3)[C@H]2SC1	6.86% (inactive)	–
CCCCc1cc2c(=O)c(C(=O)OC)c[nH]c2cc1OCc1ccccc1	-0.917% (inactive)	–
CCCCCCCCCCCCCCCCCC(=O)[O][Al]	1.92% (inactive)	–
C[C@H](N)C(=O)N[C@@H](C)P(=O)(O)O	2.5% (inactive)	–
NC[C@@H]1O[C@H](O[C@H]2[C@@H](O)[C@H](O[C@@H]3[C@@H](O)[C@H](N)C[C@H](N)[C@H]3O[C@H]3O[C@H](CO)[C@@H](O)[C@H](O)[C@H]3N)O[C@@H]2CO)[C@H](N)[C@@H](O)[C@@H]1O	13.9% (inactive)	–
N[C@H](CCC(=O)O)C(=O)O	10.8% (inactive)	–
CC(O)CN(C)C (centres undefined)	4.39% (inactive)	–
Cc1ccc(C2(O)CCN(CCCC(=O)c3ccc(F)cc3)CC2)cc1	-0.115% (inactive)	–
CO[C@H]1O[C@@H]2O[C@@]3(C)CC[C@H]4[C@H](C)CC[C@@H]([C@H]1C)[C@@]24OO3	-13.9% (inactive)	–
CC1=C(/C=C/C(C)=C/C=C/C(C)=C/C(=O)Oc2c(C)c(C)c3c(c2C)CC[C@@](C)(CCC[C@H](C)CCC[C@H](C)CCCC(C)C)O3)C(C)(C)CCC1	–	7.5 µM (active)
NS(=O)(=O)c1cc2c(cc1Cl)NC(Cc1ccccc1)NS2(=O)=O (centres undefined)	-10.6% (inactive)	–
c1cnc2cc3c(cc2n1)[C@@H]1CNC[C@H]3C1	-11% (inactive)	–
NCCCC[C@H](NC(=O)[C@@H]1CCCN1C(=O)[C@@H]1CSSC[C@H](N)C(=O)N[C@@H](Cc2ccccc2)C(=O)N[C@@H](Cc2ccccc2)C(=O)N[C@@H](CCC(N)=O)C(=O)N[C@@H](CC(N)=O)C(=O)N1)C(=O)NCC(N)=O	0.233% (inactive)	–

— PubChem BioAssay (Tox21)
